Test results from PubChem BioAssay AID1159580 (chemical genetic matrix, 2015).
Out of some 5,500 compounds screened, about 2,000 (36%) were called active. Inconclusive results (about 18%) are left out. Some of the results follow. Unmarked numbers belong to inactive results. Cut-off read from the data, not from the text of the source: active = normalized growth mostly below about 0.91 (no sharp cut-off); inconclusive = no clear call, values can overlap the other calls; inactive = mostly above about 0.92.

Test: chemical genetic growth profiling, strain panel (AID 1159580);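 note: tested at 20 µM; growth read once vehicle control cultures reached saturation at 30 °C; 1 = growth at the plate median or of vehicle wells; lower values mean less growth of the strain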
Details: growth OD

## COc1c(C(C)C)oc2cc3oc(=O)ccc3cc12
S. cerevisiae deletion strains, locus YBR021W, strain FUR4, active compounds read low
  normalized growth: 0.915
S. cerevisiae deletion strains, locus YBR229C, strain ROT2, active compounds read low
  normalized growth: 0.987
S. cerevisiae deletion strains, locus YCL029C, strain bik1, active compounds read low
  normalized growth: 0.839 (active)
S. cerevisiae deletion strains, locus YDL035C, strain GPR1, active compounds read low
  normalized growth: 0.749 (active)
S. cerevisiae deletion strains, locus YDL074C, strain BRE1, active compounds read low
  normalized growth: 0.721 (active)
S. cerevisiae deletion strains, locus YDL101C, strain DUN1, active compounds read low
  normalized growth: 0.918
S. cerevisiae deletion strains, locus YDL185W, strain tfp1, active compounds read low
  normalized growth: 0.933
S. cerevisiae deletion strains, locus YDL192W, strain arf1, active compounds read low
  normalized growth: 0.894 (active)
S. cerevisiae deletion strains, locus YDR101C, strain arx1, active compounds read low
  normalized growth: 0.929
S. cerevisiae deletion strains, locus YDR162C, strain NBP2, active compounds read low
  normalized growth: 0.826 (active)
S. cerevisiae deletion strains, locus YDR318W, strain mcm21, active compounds read low
  normalized growth: 0.89 (active)
S. cerevisiae deletion strains, locus YDR388W, active compounds read low
  normalized growth: 0.935
S. cerevisiae deletion strains, locus YDR502C, strain sam2, active compounds read low
  normalized growth: 0.873 (active)
S. cerevisiae deletion strains, locus YEL061C, strain CIN8, active compounds read low
  normalized growth: 0.933
S. cerevisiae deletion strains, locus YER110C, active compounds read low
  normalized growth: 0.914
S. cerevisiae deletion strains, locus YER155C, strain BEM2, active compounds read low
  normalized growth: 0.972
S. cerevisiae deletion strains, locus YER167W, strain BCK2, active compounds read low
  normalized growth: 0.921
S. cerevisiae deletion strains, locus YGL078C, strain dbp3, active compounds read low
  normalized growth: 0.911 (active)
S. cerevisiae deletion strains, locus YGL086W, strain mad1, active compounds read low
  normalized growth: 0.883 (active)
S. cerevisiae deletion strains, locus YGL248W, strain PDE1, active compounds read low
  normalized growth: 0.869 (active)
S. cerevisiae deletion strains, locus YGR135W, strain pre9, active compounds read low
  normalized growth: 0.779 (active)
S. cerevisiae deletion strains, locus YGR252W, strain gcn5, active compounds read low
  normalized growth: 0.55 (active)
S. cerevisiae deletion strains, locus YHR030C, strain SLT2, active compounds read low
  normalized growth: 0.885 (active)
S. cerevisiae deletion strains, locus YHR079C, strain IRE1 (second series), active compounds read low
  normalized growth: 0.954
S. cerevisiae deletion strains, locus YHR094C, strain hxt1, active compounds read low
  normalized growth: 0.967
S. cerevisiae deletion strains, locus YHR129C, strain ARP1, active compounds read low
  normalized growth: 0.901 (active)
S. cerevisiae deletion strains, locus YHR200W, strain rpn10, active compounds read low
  normalized growth: 0.915 (active)
S. cerevisiae deletion strains, locus YIL066C, strain RNR3, active compounds read low
  normalized growth: 0.801 (active)
S. cerevisiae deletion strains, locus YIL073C, strain SPO22, active compounds read low
  normalized growth: 0.838
S. cerevisiae deletion strains, locus YIL125W, strain kgd1, active compounds read low
  normalized growth: 0.971
S. cerevisiae deletion strains, locus YIR030C, strain dcg1, active compounds read low
  normalized growth: 0.941
S. cerevisiae deletion strains, locus YJL095W, strain BCK1, active compounds read low
  normalized growth: 0.722 (active)
S. cerevisiae deletion strains, locus YJL134W, strain LCB3, active compounds read low
  normalized growth: 0.983
S. cerevisiae deletion strains, locus YJL168C, strain set2, active compounds read low
  normalized growth: 0.957
S. cerevisiae deletion strains, locus YJL187C, strain SWE1 (second series), active compounds read low
  normalized growth: 0.883
S. cerevisiae deletion strains, locus YJR043C, strain POL32, active compounds read low
  normalized growth: 0.764 (active)
S. cerevisiae deletion strains, locus YJR075W, strain HOC1, active compounds read low
  normalized growth: 0.877 (active)
S. cerevisiae deletion strains, locus YKL009W, strain mrt4, active compounds read low
  normalized growth: 0.745 (active)
S. cerevisiae deletion strains, locus YKL068W, active compounds read low
  normalized growth: 0.965
S. cerevisiae deletion strains, locus YKL085W, strain MDH1 (second series), active compounds read low
  normalized growth: 0.958
S. cerevisiae deletion strains, locus YKL085W, strain MDH1, active compounds read low
  normalized growth: 0.958
S. cerevisiae deletion strains, locus YKR001C, strain vps1, active compounds read low
  normalized growth: 0.777 (active)
S. cerevisiae deletion strains, locus YLR039C, strain RIC1, active compounds read low
  normalized growth: 0.944
S. cerevisiae deletion strains, locus YLR058C, strain SHM2, active compounds read low
  normalized growth: 0.932
S. cerevisiae deletion strains, locus YLR102C, strain apc9, active compounds read low
  normalized growth: 0.946
S. cerevisiae deletion strains, locus YLR262C, strain YPT6, active compounds read low
  normalized growth: 0.971
S. cerevisiae deletion strains, locus YLR268W, strain sec22, active compounds read low
  normalized growth: 0.888
S. cerevisiae deletion strains, locus YLR330W, strain CHS5, active compounds read low
  normalized growth: 0.874 (active)
S. cerevisiae deletion strains, locus YLR342W, strain FKS1 (second series), active compounds read low
  normalized growth: 0.661 (active)
S. cerevisiae deletion strains, locus YLR371W, strain rom2, active compounds read low
  normalized growth: 0.951
S. cerevisiae deletion strains, locus YLR418C, strain cdc73, active compounds read low
  normalized growth: 0.703 (active)
S. cerevisiae deletion strains, locus YML016C, strain PPZ1, active compounds read low
  normalized growth: 0.958
S. cerevisiae deletion strains, locus YML032C, strain rad52, active compounds read low
  normalized growth: 0.855 (active)
S. cerevisiae deletion strains, locus YML124C, strain tub3, active compounds read low
  normalized growth: 0.96
S. cerevisiae deletion strains, locus YMR078C, strain ctf18, active compounds read low
  normalized growth: 0.945
S. cerevisiae deletion strains, locus YMR223W, strain ubp8, active compounds read low
  normalized growth: 0.9 (active)
S. cerevisiae deletion strains, locus YMR263W, strain SAP30, active compounds read low
  normalized growth: 0.887 (active)
S. cerevisiae deletion strains, locus YMR307W, strain GAS1, active compounds read low
  normalized growth: 0.743
S. cerevisiae deletion strains, locus YNL067W, strain RPL9B, active compounds read low
  normalized growth: 0.862 (active)
S. cerevisiae deletion strains, locus YNL153C, strain GIM3, active compounds read low
  normalized growth: 0.859 (active)
S. cerevisiae deletion strains, locus YNL233W, strain BNI4, active compounds read low
  normalized growth: 0.806 (active)
S. cerevisiae deletion strains, locus YNL250W, strain rad50, active compounds read low
  normalized growth: 0.932
S. cerevisiae deletion strains, locus YNL271C, strain bni1, active compounds read low
  normalized growth: 0.889 (active)
S. cerevisiae deletion strains, locus YNL298W, strain CLA4, active compounds read low
  normalized growth: 0.802 (active)
S. cerevisiae deletion strains, locus YNL307C, strain MCK1, active compounds read low
  normalized growth: 0.51 (active)
S. cerevisiae deletion strains, locus YNR052C, strain pop2, active compounds read low
  normalized growth: 0.884 (active)
S. cerevisiae deletion strains, locus YOL012C, strain htz1
  normalized growth: 1.16
S. cerevisiae deletion strains, locus YOL147C, strain pex11, active compounds read low
  normalized growth: 0.935
S. cerevisiae deletion strains, locus YOR061W, strain CKA2, active compounds read low
  normalized growth: 0.91
S. cerevisiae deletion strains, locus YOR069W, strain VPS5, active compounds read low
  normalized growth: 0.967
S. cerevisiae deletion strains, locus YOR136W, strain idh2, active compounds read low
  normalized growth: 0.943
S. cerevisiae deletion strains, locus YOR144C, strain elg1, active compounds read low
  normalized growth: 0.963
S. cerevisiae deletion strains, locus YOR184W, strain ser1, active compounds read low
  normalized growth: 0.828 (active)
S. cerevisiae deletion strains, locus YOR316C, strain cot1, active compounds read low
  normalized growth: 0.957
S. cerevisiae deletion strains, locus YPL055C, strain LGE1, active compounds read low
  normalized growth: 0.755 (active)
S. cerevisiae deletion strains, locus YPR119W, strain clb2, active compounds read low
  normalized growth: 0.957
S. cerevisiae deletion strains, locus YPR141C, strain kar3, active compounds read low
  normalized growth: 0.952
S. cerevisiae deletion strains, locus YPR163C, strain tif3, active compounds read low
  normalized growth: 0.769 (active)
S. cerevisiae deletion strains, locus YPR167C, strain met16, active compounds read low
  normalized growth: 0.895 (active)
S. cerevisiae deletion strains, strain wtn01, active compounds read low
  normalized growth: 0.887 (active)
S. cerevisiae strains, strain wild type, active compounds read low
  normalized growth: 0.899 (active)
